Where “and” joins values, the source holds several entries; their conditions need not be identical. Identical values can stand only once. Hit rate of the full screen: of about 190,000 compounds, about 280 (0.15%) were called active. Shown is part of a subset that was picked to be rich in actives. A number with no mark means an inactive call. Rule as the data show it: active = inhibition above about 27% (passing the limit was not always enough); inactive = the rest.

Broadly, the inhibition is the change of the read-out against control, counted positive when it falls.

The subject of the test is HCMV UL50-UL53 nuclear egress complex (human cytomegalovirus). In words: inhibitors of HCMV UL50-UL53 interaction, biochemical, HTRF (AID 1918969). To be noted: normalized percent inhibition, hits give high values, concentration not given here.
As to `CCN(CC)c1ccc2cc(-c3csc(-c4nc(-c5cc6ccc(N(CC)CC)cc6oc5=O)cs4)n3)c(=O)oc2c1`, the inhibition is -0.5%.

As for `COc1ccccc1CNC(=O)C1CCN(c2ncnc3c2sc2nc(C)cc(-c4ccccc4)c23)CC1`, the inhibition was -7.4%.

Consider `CCOC(=O)c1cc(Nc2cc(OCC)ccc2OCC)c2cc(C)ccc2n1`, for which the inhibition was -15.8%.

`CCOC(=O)C1(C2(O)C(=O)c3ccccc3C2=O)CCCC1=O` (centres undefined): the inhibition is 7.6%.

For `CCOc1cc(C=C2C(=O)NC(=O)NC2=O)ccc1OCCOc1ccc([N+](=O)[O-])cc1`, the inhibition was -8.1%.

As for `Cc1cc(C)c(C(N)=O)c(=O)[nH]1`, the inhibition was -10.3%.

With `CC(C)(C)c1ccc(CN2C(=O)N(Cc3ccccc3)S(=O)(=O)c3ccccc32)cc1`, the inhibition is -19.5%.

Turning to `CCCc1oc2cc(O)ccc2c(=O)c1Oc1ccc(F)cc1`, the inhibition is 3.5%.

As to `CCN(CC)c1nc(-c2ccccc2O)nc2ccccc12`, the inhibition is -4.1%.

With `COC(=O)c1ccc(C)c(NS(=O)(=O)c2ccc3c(c2)c(=O)sn3C)c1`, the inhibition was -31.7%.

For `CC1CCN(C(=O)Cn2ncc3c4ccccc4n(Cc4ccccc4)c3c2=O)CC1`, the inhibition is -7.3%.

`Cc1c(OCC(N)=O)ccc2c3c(c(=O)oc12)CCCC3`: the inhibition is 7.5%.

As to `CC(C)CN(CC(C)C)C(=O)CCN1C(=O)c2ccccc2C1=O`, the inhibition was -21.3%.

`O=C(NCN1CCN(CNC(=O)c2ccccc2)CC1)c1ccccc1`: the inhibition was -42.2%.

As to `CCOc1ccc(N2CC(c3nc4ccccc4n3CCOc3ccc(OC)cc3)CC2=O)cc1` (centres undefined), the inhibition is -33.2%.

Turning to `CCCC(O)c1nc2ccccc2n1CCOc1ccccc1Cl` (centres undefined), the inhibition is -14.3%.

Take `COc1cc(OC)cc(C(=O)N2N=C(c3c(-c4ccccc4)c4cc(Br)ccc4[nH]c3=O)CC2c2ccco2)c1` (centres undefined): the inhibition was 0.4%.

With `NC(=O)c1ccc(-c2ccccc2)cc1C(N)=O`, the inhibition is -28.2%.

Consider `O=C(NCCO)c1ccc(C(=O)NCCO)cc1`, for which the inhibition was -13.4%.

As for `Cc1cc(=O)n2[nH]c(CN(C(=O)CC(C)C)c3ccc(Cl)cc3)nc2n1`, the inhibition is -9.7%.

Consider `CN(C(=O)CSc1nc(-c2ccccc2)cc(-c2ccco2)c1C#N)c1ccccc1`, for which the inhibition is -15.3%.

Regarding `O=C(COC(=O)Cc1ccc(F)cc1)Nc1ccccc1`, the inhibition is 1.8%.

As to `CCOC(=O)C(C(=O)c1ccccc1)C1(O)C(=O)c2ccccc2C1=O` (centres undefined), the inhibition was 94.1% (active).

Turning to `Cc1nc(Nc2ccc(NC(=O)C(C)(C)C)cc2)cc(N(C)C)n1`, the inhibition is 7.9%.

Regarding `NS(=O)(=O)c1ccc(NC(=O)c2cc(-c3ccc4c(c3)OCO4)nc3ccccc23)cc1`, the inhibition was -4.6%.

In the case of `CC(Nc1nc(N2CCCC2)nc2ccccc12)c1ccccc1` (centres undefined), the inhibition was 38.8% and -22.4%.

On to `CC1(C)CC(NCCNC2=CC(=C(C#N)C#N)CC(C)(C)C2)=CC(=C(C#N)C#N)C1`, for which the inhibition is -0.1%.

For the compound `CCn1c(=O)c(=O)n(CC)c2cc(N3CCCCC3)c(NC(=O)c3cccc(F)c3)cc21`, the inhibition is -3.5%.

In the case of `CC1=C(C(=O)OC2CCCC2)C(c2coc3ccc(C)cc3c2=O)C2=C(CC(c3ccco3)CC2=O)N1` (centres undefined), the inhibition was -3.1%.

`Cc1ccc(C(CNC(=O)Nc2ccccc2)N2CCN(C)CC2)cc1` (centres undefined): the inhibition is -33.4%.

For `O=C(Nc1ccc2oc(-c3ccccc3Br)nc2c1)c1cccc([N+](=O)[O-])c1`, the inhibition is 7%.

In the case of `COC(=O)c1cc(S(=O)(=O)N2CCc3ccccc3C2)c[nH]1`, the inhibition was -4.8%.

On to `CC(C)CCNC(=O)C1(C)Cn2c(cc3ccccc32)C(=O)N1C1CC1` (centres undefined), for which the inhibition was -9.6%.

With `Cn1cc(CCC(=O)NC2CC2)c2ccccc21`, the inhibition is 0.4%.

Regarding `Cn1c(CCc2ccc(NC(=O)CN3C(=O)COc4ccccc43)cc2)nc2ccccc21`, the inhibition is -5.5%.

On to `N#CCSc1nnc(-c2ccccc2)c2ccccc12`, for which the inhibition was -26.2%.

Regarding `COC(=O)c1cc(OC(=O)c2cc(OC)cc(OC)c2)cc(C(=O)OC)c1`, the inhibition was 6.8%.

Turning to `S=C(c1ccncc1)N1CCOCC1`, the inhibition was -13.4%.

Consider `O=C(NC1CCCC1)c1cc(-c2ccccc2)on1`, for which the inhibition is -1.9%.

Turning to `CCN(CC)S(=O)(=O)c1ccc(N=Nc2c(O)[nH]c(=S)[nH]c2=O)cc1`, the inhibition is -70.2%.

Consider `O=C1CN(S(=O)(=O)c2ccc(-c3ccc(=O)[nH]n3)s2)c2ccccc2N1`, for which the inhibition was -43.4%.

With `CCOc1cc(C=C2C(=O)NC(=O)NC2=O)ccc1OCCOCCOc1ccc(C)cc1`, the inhibition is 45.8% (active).

Consider `O=C1CC(c2ccc(S(=O)(=O)N3CCCc4ccccc43)cc2)CN1` (centres undefined), for which the inhibition is -28.3%.

On to `CCc1nc2cccnc2n1-c1ccc(CC(=O)N2CCOCC2)cc1`, for which the inhibition is -27.2%.

In the case of `CCCCn1c(SCC(=O)N2CCCC2)nc2cn(C)nc2c1=O`, the inhibition was -19.7%.

Consider `Cc1cc(C)cc(-n2c(CCC(=O)O)ccc2-c2cccs2)c1`, for which the inhibition is -19.7%.

Turning to `Cc1ccc(C(=O)NCC(=O)NC2CC2)cc1`, the inhibition was -17.5%.

Turning to `CC(=O)N1c2ccc(S(=O)(=O)N3CCN(c4nc5ccccc5n5cccc45)CC3)cc2CC1C` (centres undefined), the inhibition was -16.8%.

`CC(C)CSc1nccn2nc(-c3ccc(Cl)cc3)cc12`: the inhibition is 15.5%.

Turning to `COc1ccc(OCCCn2c(C3CC(=O)N(c4ccc(F)cc4)C3)nc3ccccc32)cc1` (centres undefined), the inhibition is -4.1%.

Turning to `O=c1c(-c2nnc3c(Cl)nc4ccccc4n23)coc2ccccc12`, the inhibition was -9.1%.

As to `COc1ccc(N(Cc2nc3ccccc3s2)S(=O)(=O)c2cccs2)cc1`, the inhibition was -24.9%.

Turning to `CC1=C(C(=O)OCCOc2ccccc2)C(c2cccnc2)C2=C(CC(c3ccc(Cl)cc3)CC2=O)N1` (centres undefined), the inhibition is -27.9%.

`CCOc1cc(/C=C2/C(=O)N(c3nn[nH]n3)N=C2C)cc(Cl)c1OCC`: the inhibition was -8.7%.

Turning to `CCOc1ccc(NC(=O)CCCN2C(=O)/C(=C/c3ccc(Cl)cc3)SC2=S)cc1`, the inhibition was -12.3%.

`O=C(CN1CCN(S(=O)(=O)c2ccc3[nH]c(=O)[nH]c3c2)CC1)N1CCCCCC1`: the inhibition was -26.1%.

Regarding `O=C(CC1=NS(=O)(=O)c2ccccc2N1)N1CCN(C(c2ccccc2)c2ccccc2)CC1`, the inhibition was -9.6%.

Take `Fc1cccc(Cl)c1CSc1nnc(-c2c[nH]c3ccccc23)o1`: the inhibition was 15.6%.

In the case of `Cc1ccc(C)c(NC(=O)Cc2coc3ccc(C)cc23)c1`, the inhibition is -31.3%.

For `COc1ccccc1-c1nnc(SCC(=O)Nc2cccc3nsnc23)n1-c1ccccc1`, the inhibition is -31.2%.

For `CCc1ccccc1N1CC(c2nc3ccccc3n2CCCCOc2ccccc2)CC1=O` (centres undefined), the inhibition is 74.6% (active).

Take `Cc1ccc(Sc2c(C)[nH]n(-c3ccccc3)c2=O)cc1`: the inhibition was -26%.

In the case of `Cc1c(C(F)(F)F)nc(-c2ccc(CN(C)C)cc2)[nH]c1=O`, the inhibition was -18.3%.

Turning to `N#CC(C#N)=C1SCN(c2cccc(Cl)c2)CS1`, the inhibition was -5%.

Turning to `CC12CCOC1N(c1ccccc1)c1ccccc12` (centres undefined), the inhibition is -18.7%.

As to `COc1ccc(NC(=O)CN2C(=O)C(C)(C)c3ccccc32)cc1`, the inhibition was -13.1%.

Consider `O=C(NC1CCCCCCC1)c1cccs1`, for which the inhibition was -0.7%.

Consider `CCOc1cccc(C(=O)Nc2ccccc2C(=O)OC)c1`, for which the inhibition is 9.1%.

Take `CC(NC(=O)NCc1ccccc1)c1nc(-c2ccncc2)n[nH]1` (centres undefined): the inhibition is 8.4%.

On to `C#CCn1c(O)c(N=NC(=O)c2cc(OC)c(OC)c(OC)c2)c2ccccc21`, for which the inhibition is -43.6%.

Turning to `CCn1c(COC(=O)C2CSC3(C)CCC(=O)N23)nc2cc(S(=O)(=O)N(C)C)ccc21` (centres undefined), the inhibition is -24.2%.

For the compound `NC(=O)c1ccc2c3c(cccc13)CC2`, the inhibition is -30.8%.

For `CCOc1ccc(NC(=O)CS(=O)(=O)c2cccc3nsnc23)cc1`, the inhibition was -37.5%.

Turning to `CCOC(=O)c1c(NC(=O)CSc2nccn2C)sc2c1CCC(C)C2` (centres undefined), the inhibition is -12.2%.

Turning to `O=C(OCc1nc2ccccc2s1)c1coc2ccccc2c1=O`, the inhibition was 54.6% (active).

On to `Cc1n[nH]c(C)c1Cc1ccc(N)cc1`, for which the inhibition is -0.1%.

For `O=C(CN1C(=O)c2ccccc2C1=O)Nc1ccc2c(c1)CCC(=O)N2`, the inhibition is -46%.

For the compound `Cn1c(CNC(=O)OC(C)(C)C)nnc1SCc1c(F)cccc1Cl`, the inhibition was -17%.

As for `Cc1ccc(CNC(=O)c2ccc(-n3nnc4cccnc43)cc2)cc1`, the inhibition was -21.8%.

Regarding `O=C(O)CCCOc1ccc(Cl)cc1`, the inhibition was -22.4%.

With `CC1CCN(S(=O)(=O)c2ccc3ncn(CC(=O)N4CCCCC4C)c(=O)c3c2)CC1` (centres undefined), the inhibition was 3.7%.

In the case of `CCOc1ccc(CN(C)C(=O)C2=NNC(=O)CC2)cc1`, the inhibition is -31.5%.

Turning to `Cc1cccc(NC(c2ccccn2)c2ccc3cccnc3c2O)n1` (centres undefined), the inhibition is -53.1%.

Turning to `Cc1ccc(-n2c(=O)c3c(n4c(SCC(N)=O)nnc24)-c2ccccc2CC32CCCCC2)cc1`, the inhibition was -17.8%.

As to `CCCc1noc(-c2cc(S(N)(=O)=O)ccc2OC)n1`, the inhibition was 3.5%.

For `Cc1ccc(S(=O)(=O)C2(C(=O)N3CCc4ccccc43)CC2)cc1`, the inhibition is 1%.

`CCc1nc(-c2cc(S(=O)(=O)N3CCC(C(=O)Nc4cccc(OC)c4)CC3)c(C)s2)no1`: the inhibition is -7.1%.

`CCCCCCCCCCCCCCCC(=O)O[C@@H]1[C@@H](O)[C@@H](O)C([C@H](NC(=O)[C@@H]2C[C@@H](CCC)CN2C)[C@H](C)Cl)O[C@@H]1SC` (some centres undefined): the inhibition is -4.7%.

In the case of `O=C(Cc1csc(NC(=O)NC2CCCC2)n1)NCCc1c[nH]c2ccccc12`, the inhibition is -1.1%.

Values taken from PubChem BioAssay AID1918969 (ICCB-Longwood Screening Facility, Harvard Medical School, 2023).
